Some of the results follow. Results filed as inconclusive are left out. The source made the active and inactive calls. Calls come from the whole dose curve; as a rule, active = well fitted inhibition curve with a large enough effect; inconclusive = small, poorly fitted or top-dose-only effect; inactive = no such curve, though single readings can be large or run the other way.
Each molecule was assayed against Histone-lysine N-methyltransferase 2A (Homo sapiens) (UniProt Q03164) (assay: qHTS Fluorescence Polarization (FP) Assay for Inhibitors of MLL CXXC domain - DNA interaction: Fluorescein FP). Conditions: MLL CXXC-DNA binding.
Histone-lysine N-methyltransferase 2A (Homo sapiens), sequence (Q03164 whole entry, looked up, the tested form may be a part): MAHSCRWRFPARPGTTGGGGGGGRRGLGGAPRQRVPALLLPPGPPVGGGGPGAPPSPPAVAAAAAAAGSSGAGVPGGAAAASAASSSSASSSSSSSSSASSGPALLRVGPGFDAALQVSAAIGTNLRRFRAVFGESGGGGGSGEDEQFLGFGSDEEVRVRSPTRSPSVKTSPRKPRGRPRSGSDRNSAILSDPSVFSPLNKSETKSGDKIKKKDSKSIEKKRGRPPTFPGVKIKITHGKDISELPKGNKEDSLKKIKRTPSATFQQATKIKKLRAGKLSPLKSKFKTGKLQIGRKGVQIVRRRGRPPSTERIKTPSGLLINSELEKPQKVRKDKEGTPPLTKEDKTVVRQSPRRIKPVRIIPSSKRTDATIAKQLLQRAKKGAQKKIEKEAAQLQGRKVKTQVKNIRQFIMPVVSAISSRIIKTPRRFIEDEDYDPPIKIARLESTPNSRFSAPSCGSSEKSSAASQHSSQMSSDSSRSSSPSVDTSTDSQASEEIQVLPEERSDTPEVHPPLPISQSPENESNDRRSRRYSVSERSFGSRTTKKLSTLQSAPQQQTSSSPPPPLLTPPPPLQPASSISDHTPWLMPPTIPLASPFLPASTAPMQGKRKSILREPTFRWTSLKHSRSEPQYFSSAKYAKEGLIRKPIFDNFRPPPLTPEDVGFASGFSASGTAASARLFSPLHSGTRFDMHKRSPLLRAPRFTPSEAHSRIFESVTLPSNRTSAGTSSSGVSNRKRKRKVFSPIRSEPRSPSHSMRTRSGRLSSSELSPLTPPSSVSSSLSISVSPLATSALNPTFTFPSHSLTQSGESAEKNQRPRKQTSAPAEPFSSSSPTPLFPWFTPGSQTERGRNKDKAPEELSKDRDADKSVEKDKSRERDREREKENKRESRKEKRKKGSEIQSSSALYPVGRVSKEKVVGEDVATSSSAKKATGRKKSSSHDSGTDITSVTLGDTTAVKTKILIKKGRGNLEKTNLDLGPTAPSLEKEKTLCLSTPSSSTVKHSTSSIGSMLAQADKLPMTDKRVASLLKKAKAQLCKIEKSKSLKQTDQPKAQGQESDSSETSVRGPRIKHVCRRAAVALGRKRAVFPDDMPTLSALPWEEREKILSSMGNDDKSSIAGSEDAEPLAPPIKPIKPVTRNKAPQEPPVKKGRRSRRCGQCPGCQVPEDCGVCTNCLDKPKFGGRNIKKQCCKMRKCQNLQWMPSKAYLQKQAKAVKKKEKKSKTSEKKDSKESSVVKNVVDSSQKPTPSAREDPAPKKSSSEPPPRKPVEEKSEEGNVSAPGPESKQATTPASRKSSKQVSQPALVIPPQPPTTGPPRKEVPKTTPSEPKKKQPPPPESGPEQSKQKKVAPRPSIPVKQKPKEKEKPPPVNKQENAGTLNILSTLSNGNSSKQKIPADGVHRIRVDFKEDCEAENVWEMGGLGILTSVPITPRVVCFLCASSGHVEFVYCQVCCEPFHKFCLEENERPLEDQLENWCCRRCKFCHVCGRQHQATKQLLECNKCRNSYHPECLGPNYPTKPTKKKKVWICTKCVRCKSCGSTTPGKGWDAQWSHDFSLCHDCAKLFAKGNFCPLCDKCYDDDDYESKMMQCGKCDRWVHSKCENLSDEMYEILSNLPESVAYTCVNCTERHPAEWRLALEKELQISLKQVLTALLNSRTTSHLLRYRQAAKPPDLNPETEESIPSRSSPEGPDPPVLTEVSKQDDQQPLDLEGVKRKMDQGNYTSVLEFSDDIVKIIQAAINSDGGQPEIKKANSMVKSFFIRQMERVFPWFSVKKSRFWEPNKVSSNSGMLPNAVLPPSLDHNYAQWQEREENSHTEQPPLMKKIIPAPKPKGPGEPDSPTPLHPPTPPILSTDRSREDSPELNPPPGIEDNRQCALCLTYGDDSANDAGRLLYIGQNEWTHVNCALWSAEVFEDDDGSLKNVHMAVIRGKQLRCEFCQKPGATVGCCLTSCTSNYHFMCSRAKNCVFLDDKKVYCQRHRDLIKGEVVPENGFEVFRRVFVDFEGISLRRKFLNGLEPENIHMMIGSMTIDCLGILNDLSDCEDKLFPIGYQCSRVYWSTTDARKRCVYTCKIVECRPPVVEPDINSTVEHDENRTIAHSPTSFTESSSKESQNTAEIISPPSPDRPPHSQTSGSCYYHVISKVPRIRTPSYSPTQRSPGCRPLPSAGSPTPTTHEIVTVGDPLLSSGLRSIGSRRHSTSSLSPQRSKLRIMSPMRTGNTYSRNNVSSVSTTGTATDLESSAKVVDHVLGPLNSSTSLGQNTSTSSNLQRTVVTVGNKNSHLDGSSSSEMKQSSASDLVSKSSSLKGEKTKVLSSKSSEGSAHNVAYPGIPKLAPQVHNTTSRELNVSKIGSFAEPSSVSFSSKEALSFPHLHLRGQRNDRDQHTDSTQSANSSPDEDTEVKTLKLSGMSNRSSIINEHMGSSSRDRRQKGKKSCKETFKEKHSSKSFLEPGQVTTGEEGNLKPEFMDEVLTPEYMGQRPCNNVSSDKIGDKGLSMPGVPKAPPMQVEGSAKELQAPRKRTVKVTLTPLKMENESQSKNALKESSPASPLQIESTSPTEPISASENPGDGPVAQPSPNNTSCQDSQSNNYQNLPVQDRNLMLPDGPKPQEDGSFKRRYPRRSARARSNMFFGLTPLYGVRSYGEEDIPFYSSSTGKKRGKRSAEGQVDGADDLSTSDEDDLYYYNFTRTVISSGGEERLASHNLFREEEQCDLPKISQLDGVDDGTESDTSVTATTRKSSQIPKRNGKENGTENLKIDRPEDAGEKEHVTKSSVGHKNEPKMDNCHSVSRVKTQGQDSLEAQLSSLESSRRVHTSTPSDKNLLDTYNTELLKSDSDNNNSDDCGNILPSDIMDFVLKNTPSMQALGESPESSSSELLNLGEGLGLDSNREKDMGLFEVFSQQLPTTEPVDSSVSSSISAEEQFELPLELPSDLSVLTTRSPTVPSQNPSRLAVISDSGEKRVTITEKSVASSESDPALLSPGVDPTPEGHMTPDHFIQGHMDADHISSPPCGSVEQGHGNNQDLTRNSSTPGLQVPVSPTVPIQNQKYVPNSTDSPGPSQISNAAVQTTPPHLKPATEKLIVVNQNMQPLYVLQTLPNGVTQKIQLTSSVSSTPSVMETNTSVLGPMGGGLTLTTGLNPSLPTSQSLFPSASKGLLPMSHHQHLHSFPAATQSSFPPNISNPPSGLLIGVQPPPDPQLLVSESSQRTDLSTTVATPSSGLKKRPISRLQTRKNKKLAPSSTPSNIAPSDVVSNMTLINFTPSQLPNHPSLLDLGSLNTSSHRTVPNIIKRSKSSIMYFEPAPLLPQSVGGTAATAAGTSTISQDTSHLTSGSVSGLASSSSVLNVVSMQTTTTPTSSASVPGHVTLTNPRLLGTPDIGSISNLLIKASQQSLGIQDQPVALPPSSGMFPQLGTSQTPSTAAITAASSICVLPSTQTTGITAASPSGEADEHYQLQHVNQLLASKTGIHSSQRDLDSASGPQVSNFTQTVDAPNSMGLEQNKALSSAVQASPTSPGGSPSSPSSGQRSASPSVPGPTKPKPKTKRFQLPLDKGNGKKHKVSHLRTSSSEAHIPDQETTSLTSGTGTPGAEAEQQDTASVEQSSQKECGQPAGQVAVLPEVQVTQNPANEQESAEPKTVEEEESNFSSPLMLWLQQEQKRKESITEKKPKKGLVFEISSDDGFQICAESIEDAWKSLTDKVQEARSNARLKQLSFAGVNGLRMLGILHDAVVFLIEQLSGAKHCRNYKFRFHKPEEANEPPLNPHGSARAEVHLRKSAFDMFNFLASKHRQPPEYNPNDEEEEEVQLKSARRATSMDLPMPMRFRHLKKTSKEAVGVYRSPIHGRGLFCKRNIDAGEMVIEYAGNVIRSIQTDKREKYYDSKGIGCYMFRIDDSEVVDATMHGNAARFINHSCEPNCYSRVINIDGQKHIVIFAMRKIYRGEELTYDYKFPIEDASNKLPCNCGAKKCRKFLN
Excerpt: The MLL (Mixed Lineage Luekemia) gene is involved in chromosomal translocation that results in either acute lymphoid leukemia (ALL) or acute myeloid leukemia (AML). Chromasomal translocation of MLL gene is responsible for the fusion of N-terminal MLL to more than 60 different partner genes in frame. Many of the MLL partner genes contain transcription activation domains or function as transcriptional activators. Despite the heterogeneity of fusion partners, the N-terminus of MLL fusion proteins always consists of the N-terminal menin binding motif and the CXXC domain. The MLL-CXXC domain specifically recognizes unmethylated CpG sequences of the HOX-A gene. Disruption of the MLL-CXXC and HOX-A gene interaction leads to down regulation of HOX-A gene expression and may potentially reverse leukemogenesis. We have miniaturized and optimized an in-vitro assay to screen for inhibitors of the MLL-CXXC domain and HOX-A DNA interaction, which could have utility in MLL fusion leukemias.
This is a hit validation assay that tests this hits identified in the primary screen in this secondary screen, using flurescein FP as a read-out.
NIH Molecular Libraries Probe Production Network [MLPCN]
NIH Chemical Genomics Center [NCGC]
PI Name: John Bushweller, University of Virgina
The affinity purified MLL-CXXC domain, unlabeled HOX-A9 DNA strand, fluorescein (FLSN) labeled HOX-A9 DNA strand were kindly supplied by the laboratory of Dr. John Bushweller, University of Virginia. All reagents were stored in single use aliquots at -80C.
Assay buffer: 50 mM TRIS-HCl pH 7.5, 50 mM NaCl, 1 mM DTT. Add 0.05% BSA prior to reaction setup.
1.Dispense 1 ul of a 7 uM MLL-CXXC solution prepared in assay buffer into column 1-48.
2.Transfer 23 nl of compounds and unlabeled HOX-A9 per well.
3.Incubate for 5 minutes at ambient.
4.Dispense 1ul of a 50 nM FLSN-HOX-A9 solution prepared in assay buffer into columns 1-48
5.Centrifuge for 30 seconds at 1000 RPM.
6.Incubate for 30 minutes at ambient.
7.Read using the Envision reader fluorescent polarization protocol.
With `COc1ccc(S(=O)(=O)/N=C2\C=C(NS(=O)(=O)c3ccccc3)C(=O)c3ccccc32)cc1` the Potency was 50.3 µM (active). `CCOC(=O)/C(N=Nc1cc(C(=O)O)cc(C(=O)O)c1)=C(\O)CCl` was tested, and the Potency was 6.33 µM (active). For `COc1cc(/C=C2/C(=O)NN(c3ccc(F)cc3)C2=O)cc([N+](=O)[O-])c1O`, the Potency was 71.1 µM (active). In the case of `O=C1NN(c2ccccc2)C(=O)/C1=C/c1ccc(-c2cccc(C(=O)O)c2)o1`, the Potency is reported as 100 µM (active). For `COc1ccc(-c2onc3ccc(C(C)=O)cc23)cc1`, the Potency was 10 µM (active).

Reference: PubChem BioAssay AID624160 (National Center for Advancing Translational Sciences (NCATS), 2012)
Note: nearly all actives have a fitted effect of over 80% in size.
Potency is the fitted concentration of half-maximal effect.
